Experimental data from PubChem BioAssay (Tox21).
Results filed as inconclusive are left out. Where a call stands in place of a potency, no number is given. Activity calls are given as the source filed them. Unless noted, the call rests on the fitted dose curve; in most records, active means well fitted curve in the direction sought with a large enough effect in the repeat runs; inconclusive means weak or mixed curves; inactive means no such curve, though single readings can be large; an effect the other way counts as inactive or inconclusive.

Assays:
[1] = qHTS assay to identify small molecule antagonists of the glucocorticoid receptor (GR) signaling pathway - cell viability counter screen (AID 720693); further: nearly all actives have a fitted effect of over 55% in size
[2] = qHTS assay for identifying genotoxic compounds that show differential cytotoxicity against isogenic chicken DT40 cell lines with known DNA damage response pathways - wild type cell line (AID 743012); further: nearly all actives have a fitted effect of over 60% in size; further: potency means the concentration at half of the fitted maximal effect
How it was run: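 CellTiter-Glo luminescence readout of viability in wild type DT40 cells after 40 h compound exposure at 37 C/5% CO2; 300 cells/well; reagent incubated 30 min at room temperature before reading.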

[3] = qHTS assay for identifying genotoxic compounds that show differential cytotoxicity against isogenic chicken DT40 cell lines with known DNA damage response pathways - Rad54/Ku70 mutant cell line (AID 743015); further: nearly all actives have a fitted effect of over 60% in size; further: potency means the concentration at half of the fitted maximal effect
[4] = qHTS assay to identify small molecule antagonists of the androgen receptor (AR) signaling pathway - cell viability counter screen (AID 743033; further: nearly all actives have a fitted effect of over 45% in size)
[5] = biological target: Androgen receptor (Homo sapiens) (UniProt P10275); assay: qHTS assay to identify small molecule agonists of the androgen receptor (AR) signaling pathway (AID 743036; active means well fitted activation curve with a large enough effect in the signal ratio in the repeat runs, with a control signal flat, not every such curve was filed as active; the % refers to the signal ratio)
How it was run: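 Beta-lactamase under UAS control, stably integrated in HEK293 GripTite cells, reports receptor activation. After 16 h compound treatment, cells received FRET substrate for 2 h at room temperature before fluorescence reading.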

[6] = biological target: Androgen receptor (Homo sapiens) (UniProt P10275); assay: qHTS assay to identify small molecule antagonists of the androgen receptor (AR) signaling pathway using the MDA cell line (AID 743042; further: nearly all actives have a fitted effect of over 55% in size)
How it was run: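 MDA-kb2 breast carcinoma cells carrying MMTV-luciferase (AR/GR responsive) were co-treated with compounds and the agonist R1881 for 16 h at 37C. Inhibition read as ONE-Glo luminescence; CellTiter-Fluor fluorescence measured in parallel for cytotoxicity.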

[7] = qHTS assay to identify small molecule antagonists of the thyroid receptor (TR) signaling pathway (AID 743065); further: series mostly up to about 70 µM; nearly all actives have a fitted effect of over 55% in size
How it was run: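 GH3.TRE-Luc rat pituitary cells (two TREs driving luciferase) were dosed with compound, then stimulated with 1 nM T3 (final) for 23.5 h at 37 C. ONE-Glo luminescence was the read-out, with CellTiter-Fluor fluorescence as the cytotoxicity counter-screen.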

[8] = system: thyroid hormone receptor (rat, GH3 cells); assay: qHTS assay to identify small molecule agonists of the thyroid receptor (TR) signaling pathway (AID 743066; calls by dose curve)
[9] = biological target: Estrogen receptor (Homo sapiens) (UniProt P03372); assay: qHTS assay to identify small molecule antagonists of the estrogen receptor alpha (ER-alpha) signaling pathway (AID 743069; active means well fitted curve in the direction sought with a large enough effect in the signal ratio in the repeat runs, not every such curve was filed as active; the % refers to the signal ratio; further: potency means the concentration at half of the fitted maximal effect)
How it was run: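 Beta-lactamase FRET fluorescence is read after 2 hr at room temperature with LiveBLAzer B/G substrate. Before that, ER-alpha-bla HEK293 cells sit 4 hr after plating, then receive compound plus 17beta-estradiol and incubate 18 hr at 37C.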

[10] = qHTS assay to identify small molecule antagonists of the estrogen receptor alpha (ER-alpha) signaling pathway - cell viability counter screen (AID 743074; calls by dose curve;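 further: HEK293 cells carrying ER-alpha-UAS-bla reporter stimulated with 17beta-estradiol; nearly all actives have a fitted effect of over 45% in size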)
[11] = biological target: Estrogen receptor (Homo sapiens) (UniProt P03372); assay: qHTS assay to identify small molecule agonists of the estrogen receptor alpha (ER-alpha) signaling pathway (AID 743075; calls by dose curve;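 further: HEK293 GripTite cells with ER-alpha and UAS-driven beta-lactamase reporter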)
[12] = biological target: Estrogen receptor (Homo sapiens) (UniProt P03372); assay: qHTS assay to identify small molecule agonists of the estrogen receptor alpha (ER-alpha) signaling pathway using the BG1 cell line (AID 743079); further: nearly all actives have a fitted effect of over 20% in size
[13] = qHTS assay to identify small molecule antagonists of the estrogen receptor alpha (ER-alpha) signaling pathway using the BG1 cell line (AID 743080; calls by dose curve;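 further: BG1 cells stimulated with 17beta-estradiol alongside compound; series mostly up to about 70 µM; nearly all actives have a fitted effect of over 25% in size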)
How it was run: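 Seeding, 24 h rest, compound transfer from DMSO, 17beta-estradiol addition, 21.5 h incubation, CellTiter-Fluor (30 min, 37 C), then ONE-Glo (30 min, room temperature): this sequence was run on BG1-Luc-4E2 reporter cells.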

Aromatase (Homo sapiens) = Aromatase (Homo sapiens) (UniProt P11511); assay: qHTS assay to identify aromatase inhibitors (AID 743083); further: series mostly up to about 70 µM; nearly all actives have a fitted effect of over 55% in size
[14] = qHTS assay for identifying genotoxic compounds that show differential cytotoxicity against isogenic chicken DT40 cell lines with known DNA damage response pathways - Rev3 mutant cell line (AID 743014); further: nearly all actives have a fitted effect of over 55% in size
[15] = biological target: Androgen receptor (Homo sapiens) (UniProt P10275); assay: qHTS assay to identify small molecule antagonists of the androgen receptor (AR) signaling pathway (AID 743035; active means well fitted inhibition curve with a large enough effect in the signal ratio in the repeat runs, not every such curve was filed as active; the % refers to the signal ratio)
How it was run: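 AR-bla HEK293 reporter cells; 4 h settle at 37C/5% CO2; compound + R1881 agonist, 16 h at 37C; LiveBLAzer B/G FRET substrate 2 h RT; fluorescence intensity read. qHTS format.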

[16] = qHTS assay to identify small molecule antagonists of the androgen receptor (AR) signaling pathway using the MDA cell line - cell viability counter screen (AID 743041; further: nearly all actives have a fitted effect of over 45% in size)
How it was run: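 Cytotoxicity counter screen: MDA-kb2 AR-luc cells, compound + R1881, 16 h, 37C, 0% CO2; CellTiter-Fluor added at 15.5 h, fluorescence read after 30 min.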

[17] = qHTS assay to identify small molecule antagonists of the estrogen receptor alpha (ER-alpha) signaling pathway using the BG1 cell line - cell viability counter screen (AID 743081);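 further: compound given together with 17beta-estradiol as the ER stimulus; series mostly up to about 70 µM; nearly all actives have a fitted effect of over 45% in size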
[18] = qHTS assay to identify aromatase inhibitors - cell viability counter screen (AID 743084)
[19] = qHTS assay to identify small molecule antagonists of the thyroid receptor (TR) signaling pathway - cell viability counter screen (AID 743064); further: nearly all actives have a fitted effect of over 50% in size
How it was run: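 Compounds were tested on GH3.TRE-Luc cells in the presence of T3 at 1 nM final. Following 23.5 h at 37 °C, cell viability was quantified by CellTiter-Fluor.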

Aromatase (Homo sapiens), sequence (P11511 whole entry, looked up): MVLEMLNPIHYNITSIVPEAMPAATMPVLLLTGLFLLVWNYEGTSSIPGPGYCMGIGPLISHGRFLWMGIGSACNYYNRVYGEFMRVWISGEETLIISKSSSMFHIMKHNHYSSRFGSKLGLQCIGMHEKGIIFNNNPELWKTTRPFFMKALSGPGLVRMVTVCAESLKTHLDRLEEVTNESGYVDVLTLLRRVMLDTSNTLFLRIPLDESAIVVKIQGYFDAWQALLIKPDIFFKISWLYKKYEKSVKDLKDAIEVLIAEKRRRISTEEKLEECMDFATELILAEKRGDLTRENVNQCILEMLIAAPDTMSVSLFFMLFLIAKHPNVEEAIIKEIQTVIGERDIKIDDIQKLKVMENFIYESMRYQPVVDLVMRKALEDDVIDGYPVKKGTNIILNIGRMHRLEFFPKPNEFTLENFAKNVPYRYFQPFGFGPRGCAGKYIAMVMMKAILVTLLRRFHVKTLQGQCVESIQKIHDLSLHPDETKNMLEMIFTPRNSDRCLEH
Androgen receptor (Homo sapiens), sequence (P10275 whole entry, looked up): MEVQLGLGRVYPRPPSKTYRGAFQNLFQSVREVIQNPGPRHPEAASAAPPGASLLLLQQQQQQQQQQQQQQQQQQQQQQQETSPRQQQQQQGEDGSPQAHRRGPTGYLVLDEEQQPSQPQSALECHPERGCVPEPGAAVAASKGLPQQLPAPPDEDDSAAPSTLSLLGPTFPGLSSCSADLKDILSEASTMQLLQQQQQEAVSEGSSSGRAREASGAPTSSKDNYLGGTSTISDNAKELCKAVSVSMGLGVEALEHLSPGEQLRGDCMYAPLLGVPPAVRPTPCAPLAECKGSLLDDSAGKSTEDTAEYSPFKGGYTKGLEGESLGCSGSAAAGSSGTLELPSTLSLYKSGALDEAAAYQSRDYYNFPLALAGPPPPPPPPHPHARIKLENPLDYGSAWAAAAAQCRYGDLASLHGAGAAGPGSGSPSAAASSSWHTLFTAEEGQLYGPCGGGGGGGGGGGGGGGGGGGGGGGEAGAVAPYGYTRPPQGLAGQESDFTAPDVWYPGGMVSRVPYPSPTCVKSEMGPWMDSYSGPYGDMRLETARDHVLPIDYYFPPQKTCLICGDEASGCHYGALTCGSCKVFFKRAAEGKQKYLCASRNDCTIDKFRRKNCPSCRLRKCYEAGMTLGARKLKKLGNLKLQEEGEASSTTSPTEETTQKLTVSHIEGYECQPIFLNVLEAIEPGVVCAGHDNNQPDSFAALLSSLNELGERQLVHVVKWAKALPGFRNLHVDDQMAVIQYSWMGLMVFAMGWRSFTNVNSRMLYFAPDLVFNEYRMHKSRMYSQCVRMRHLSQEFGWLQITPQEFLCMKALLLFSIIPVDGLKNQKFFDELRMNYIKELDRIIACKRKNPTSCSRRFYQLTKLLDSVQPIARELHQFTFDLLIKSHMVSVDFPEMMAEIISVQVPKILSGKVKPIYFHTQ
Estrogen receptor (Homo sapiens), sequence (P03372 whole entry, looked up): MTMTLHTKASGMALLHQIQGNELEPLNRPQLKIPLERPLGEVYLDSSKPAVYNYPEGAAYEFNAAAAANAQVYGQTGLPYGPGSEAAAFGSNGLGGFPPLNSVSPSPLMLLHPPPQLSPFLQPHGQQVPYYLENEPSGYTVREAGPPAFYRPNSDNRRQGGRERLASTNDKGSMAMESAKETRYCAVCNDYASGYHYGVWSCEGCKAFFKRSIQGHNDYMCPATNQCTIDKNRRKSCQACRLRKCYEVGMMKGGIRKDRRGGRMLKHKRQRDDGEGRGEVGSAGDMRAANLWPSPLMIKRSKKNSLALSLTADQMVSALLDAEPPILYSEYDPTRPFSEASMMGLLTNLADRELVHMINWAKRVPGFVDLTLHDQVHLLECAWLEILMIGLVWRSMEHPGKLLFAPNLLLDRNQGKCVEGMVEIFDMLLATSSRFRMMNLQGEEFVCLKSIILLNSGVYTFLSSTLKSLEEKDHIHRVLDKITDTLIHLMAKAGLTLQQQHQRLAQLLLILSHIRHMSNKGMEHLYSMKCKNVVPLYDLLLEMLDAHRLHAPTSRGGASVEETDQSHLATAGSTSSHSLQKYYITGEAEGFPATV

| Compound | Potency [1] | Potency [2] | Potency [3] | outcome [4] | outcome [5] | outcome [6] | Potency [7] | Potency [8] | Potency [9] | Potency [10] | Potency [11] | Potency [12] | outcome [13] | outcome (Aromatase (Homo sapiens)) | Potency [14] | Potency [15] | outcome [16] | outcome [17] | Potency [18] | Potency [19] |
| --- | --- | --- | --- | --- | --- | --- | --- | --- | --- | --- | --- | --- | --- | --- | --- | --- | --- | --- | --- | --- |
| COc1cc([N+](=O)[O-])ccc1N | inactive | inactive | inactive | inactive | inactive | inactive | inactive | inactive | 6.92 µM [inhibitor] (active) | inactive | inactive | inactive | inactive | inactive | – | – | – | – | – | – |
| O=C(O)c1ccccc1C(=O)Nc1ccc(S(=O)(=O)Nc2nccs2)cc1 | inactive | inactive | – | inactive | inactive | inactive | inactive | inactive | – | inactive | – | – | – | inactive | inactive | inactive | inactive | inactive | inactive | – |
| C1=CCC(c2ccccc2)CC1 (configuration not stated) | inactive | 61.1 µM (active) | 54.5 µM (active) | inactive | – | – | – | inactive | – | inactive | – | – | – | inactive | – | – | inactive | inactive | inactive | – |
| Cc1ccccc1N1CCN(CCc2nnc3n2CCCC3)CC1 | inactive | inactive | inactive | inactive | – | – | inactive | inactive | – | inactive | – | – | – | inactive | – | – | – | inactive | inactive | inactive |
| CCCCOC(=O)C(=O)OCCCC | inactive | inactive | inactive | inactive | – | – | – | inactive | – | – | – | – | – | inactive | – | – | inactive | inactive | inactive | inactive |
| O=S1(=O)CCCC1 | inactive | inactive | inactive | inactive | – | – | – | inactive | inactive | inactive | inactive | inactive | – | inactive | – | – | inactive | inactive | inactive | inactive |
| CC(C)C(=O)c1ccccc1 | inactive | inactive | inactive | inactive | – | – | inactive | inactive | inactive | inactive | inactive | inactive | inactive | inactive | – | – | inactive | inactive | inactive | inactive |
| OC[C@@H](O)[C@H](O)[C@@H](O)[C@@H](O)CO | inactive | – | inactive | inactive | – | – | inactive | inactive | inactive | inactive | inactive | inactive | inactive | inactive | inactive | – | inactive | inactive | inactive | inactive |
| CCCCC(C)C(=O)O (configuration not stated) | inactive | inactive | – | inactive | – | – | inactive | inactive | – | inactive | – | – | – | inactive | – | – | inactive | inactive | inactive | inactive |
| CCCO | inactive | inactive | inactive | inactive | – | – | inactive | inactive | inactive | inactive | inactive | inactive | – | inactive | – | – | inactive | inactive | inactive | inactive |
| CCCCCCCCOC(C)=O | inactive | inactive | inactive | inactive | – | – | inactive | inactive | inactive | inactive | inactive | inactive | inactive | inactive | – | – | inactive | inactive | inactive | inactive |
